AmpC no deterg = inhibitors of E. coli AmpC beta-lactamase without detergent; 330,000 tested, 0.52% active; AmpC nitrocefin hydrolysis, absorbance 480 nm, 0.0001% Triton; Potency, µM (doses to about 57.1 µM), inactives show at the highest dose activity change, negative = inhibition, actives largely listed as inhibitors;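 also: potency is read from the fitted curve at half-maximal effect; plate controls were no compound for no effect and no enzyme for full effect; nearly all actives have a fitted effect of over 20% in size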
Target sequence (P00811 whole entry, looked up): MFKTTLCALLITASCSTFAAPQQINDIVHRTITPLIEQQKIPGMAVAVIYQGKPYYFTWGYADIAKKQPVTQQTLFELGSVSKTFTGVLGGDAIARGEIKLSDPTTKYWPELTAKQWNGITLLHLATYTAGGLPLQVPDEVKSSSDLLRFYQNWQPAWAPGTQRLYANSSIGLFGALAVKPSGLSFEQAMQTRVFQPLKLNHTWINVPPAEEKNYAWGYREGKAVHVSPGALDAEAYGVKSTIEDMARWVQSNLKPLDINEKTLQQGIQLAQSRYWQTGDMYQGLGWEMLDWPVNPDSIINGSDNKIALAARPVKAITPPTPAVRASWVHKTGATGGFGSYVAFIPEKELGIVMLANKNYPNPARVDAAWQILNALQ
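AmpC (5.3 nM in the dispensed reagent) in 20 mM phosphate pH 7.0 with 0.01% (detergent screen) or 0.0001% Triton X-100 was preincubated with compounds for 15 min at room temperature. Nitrocefin was then added from an 800 uM solution, and hydrolysis was followed at 480 nm.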
HCV inh = inhibitors of hepatitis C virus infection. 340,000 tested, 3.4% active. Potency, µM (top dose mostly 41.8 µM), without a hit: top-dose activity change, negative = inhibition, usual class: inhibitors. Huh7.5.1 HCVcc-Cre infection, luciferase reporter, 44 h; also: potency is read from the fitted curve at half-maximal effect
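A cell-based infection assay in which seeded cells (1,000 per well) receive test compound after 4 h, are inoculated with HCVcc-Cre at approximately 0.5 moi, and are incubated 44 h before luminescence detection.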
HCMV inh = inhibitors of human cytomegalovirus; HFF cells, HCMV-luciferase reporter, 72 h; stronger effect = lower value; activity change, negative = inhibition, % at 57.5 µM; 410,000 tested, 4.5% active; in the data active = activity change below about -60%; inconclusive = no clear call, values can overlap the other calls; inactive = above about -39%
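Two-dose cell screen: HFF monolayers treated with compounds and infected with luciferase-expressing HCMV at 1 PFU/cell, 72 h at 37C, then lysed for luciferase measurement.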
FMDV inh = antivirals against foot and mouth disease virus; FMDV antiviral cell-based qHTS; Potency, µM (top dose mostly 57.9 µM), for the others: at the top dose activity change, negative = inhibition, hits mostly inhibitors; 410,000 tested, 1.2% active; AID 1159524; calls by dose curve; tested in HEK293T cells; also: read-out not given here; potency is read from the fitted curve at half-maximal effect; nearly all actives have a fitted effect of over 45% in size
AmpC inh detg = blocks E. coli AmpC beta-lactamase in detergent assay; 370,000 tested, 0.041% active; Potency, µM (doses to about 114 µM), inactives show at the top dose activity change, negative = inhibition, actives largely listed as inhibitors; AmpC hydrolysis of nitrocefin, absorbance 480 nm, 0.01% Triton; P00811;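 also: potency is read from the fitted curve at half-maximal effect; 0% = no-compound wells and -100% = no-enzyme wells; nearly all actives have a fitted effect of over 25% in size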
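20 mM phosphate pH 7.0 + 0.01% (detergent screen) or 0.0001% Triton X-100; 5.3 nM AmpC reagent; cpd preinc 15 min RT; nitrocefin (800 uM stock) to start; A480 q20 s × 4 min; Activity was normalised to no-enzyme and no-compound control wells.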
* = called active by the depositor; ? = inconclusive; . = not tested or not shown; ! = not active in a repeat; [ ] = remark or other dose. Most compounds without a hit are left out; they make up all but 7.3% or so of the library. Unless noted, calls follow the shape of the dose curve; as a rule, active = well fitted curve in the direction sought with a large enough effect; inconclusive = small, poorly fitted or top-dose-only effect, or another doubt; inactive = no such curve, though single readings can be large; an effect the other way counts as inactive or inconclusive. Unless noted, % is scaled to controls: 0 for no effect and ±100 for the full control effect.

SMILES	AmpC no deterg	HCV inh	HCMV inh	FMDV inh	AmpC inh detg
COC(=O)Nc1nc2ccc(SC(C)C)cc2[nH]1	-7%	?	-82*	45%	-6%
CCC1CN(CC(=O)NCc2ccc3c(c2)OCO3)Cc2ccc(Cl)cc2O1 (stereo unspecified)	.	.	.	-5%	.
O=C(Nc1ccc(F)c(F)c1)c1ccc(F)c(S(=O)(=O)N2CCC3(CC2)OCCO3)c1	-17%	13µM*	-82*!	?	0%
CCc1nn(CC(=O)NCCCc2ccccc2)c(=O)c2cc3ccccc3n12	.	.	2	-6%	-5%
O=C(CNC(=O)c1ccccc1O)N/N=C/c1cc(Br)ccc1OC(=O)/C=C/c1ccco1	3.2µM*	?	-74*	-30%	-14%
COc1ccc(N(C(=O)/C=C\C(=O)Nc2ccc(Cl)cc2)C(C(=O)NCc2ccco2)c2ccc(C)cc2)cc1 (stereo unspecified)	.	.	-40	-13%	-5%
Cc1cc(C)nc(SCc2ccc(C(=O)NNC(=O)Nc3cccc(Cl)c3)cc2)n1	-7%	25µM*	-31	8%	-5%
CC(C)(C)c1cc([N+](=O)[O-])cc(C(C)(C)C)c1O	-40%	10µM*	-100*	?	3%
CC(=O)OC1CC[C@]2(C#N)[C@H]3CC[C@]4(C)[C@H](C5C=CC(=O)O5)CCC4(O)C3CCC2(O)C1 (stereo partly specified)	-3%	2%	-93*	?	-4%
CN(C)c1nc(N)c(C#N)c(C#N)c1C#N	.	12%	-20	-22%	.
CN(CC(=O)Nc1cccc(S(=O)(=O)NC2=NCCCCC2)c1)Cc1ccc(C(C)(C)C)cc1	146%	?	9	-17%	-4%
O=C(CC1CCCCC1)c1c(O)c2ccccc2oc1=O	-19%	0%	-68*	8%	3%
CCOC1=C2[C@H](c3ccccc3)N(S(=O)(=O)c3ccc(C)cc3)C(C(C)(C)C)[C@H]2C(C#N)(C#N)C(C#N)(C#N)C1 (stereo partly specified)	.	.	-100*	?	.
Cc1nn(-c2ccccc2)c(C)c1/C=N/NC(=O)CSc1nnc(SCc2ccc(Cl)cc2)s1	-31%	14µM*	36	?	?
Cc1ccc(-n2c3nc(=O)[nH]c(=O)c-3cc3cc([N+](=O)[O-])ccc32)cc1	-19%	31%	-23	32µM*	-8%
O=C(Cc1cccc(NC(=O)C2CCCN(C(=O)C3CCCCC3)C2)c1)Nc1ccc(C(=O)N2CCOCC2)cc1 (stereo unspecified)	.	3%[8.37 µM]	-19	9%	.
CCC(CC)C(=O)NCCc1cc2c(OC)ccc(OC)c2[nH]c1=O	-20%	-15%	0	0%	-1%
COCCOC(=O)c1c(C)oc2ccc(OC(=O)c3c(OC)cccc3OC)cc12	?	7.9µM*	-10	?	-1%
c1ccc(-c2nnc(NC3=NCCC3)o2)cc1	-12%	27%	23	-35%	-5%
CC1=C(C(=O)Nc2ccc(C)cc2C)C(c2cccn2C)n2ncnc2N1 (stereo unspecified)	.	.	4	-15%	19%
COc1ccc(NC(=O)c2c(Nc3ccccc3)sc(C(=O)c3ccc(F)cc3)c2N)cc1	-45%	6.3µM*	-83*	?	-6%
CC1CCc2[nH]c3ccc(C(=O)N(C)CC(=O)Nc4ccccc4Cl)cc3c2C1 (stereo unspecified)	-11%	?	-8	-1%	-14%
CCN(CC)c1ccc(C(=C2C=CC(=[N+](CC)CC)C=C2)c2ccccc2)cc1	.	?	-100*	3.5µM*	.
Cc1cc(C(=O)COC(=O)c2ccc(O)cc2)c(C)n1CCc1ccc(F)cc1	-40%	-11%	-5	1%	-14%
COC(=O)c1cc(CNC(=O)c2ccncc2)cc(NC(=O)c2ccccc2Cl)c1	.	.	.	-1%	.
SMILES	AmpC no deterg	HCV inh	HCMV inh	FMDV inh	AmpC inh detg
COc1ccc(CN2C(=O)CN(S(C)(=O)=O)CC2(C)C(=O)Nc2ccc3c(c2)OCCO3)cc1OC (stereo unspecified)	.	.	-20	-1%	.
COc1ccccc1/C=C/C(=O)N1CCc2cc(OC)c(OC)cc2C1C (stereo unspecified)	67%	22µM*	-20	-7%	-5%
O=C(NCCc1ccncc1)Nc1cccc(Cl)c1	-17%	2%	19	-1%	-11%
CC(C)(C)C(=O)Nc1ccccc1-c1nc2ccccc2[nH]c1=O	-21%	11%	-31	0%	-10%
O=C(COC(=O)C1(c2ccccc2F)CCCC1)N1CCN(C(=O)c2ccco2)CC1	59%	-4%	-32	.	-14%
COCCCNc1ncnc2sc(C(=O)N3CCOCC3)c(C)c12	.	.	.	-11%	.
COc1ccc(S(=O)(=O)N2CCN(CC(=O)Nc3cc(Cl)ccc3Cl)CC2)cc1	-6%	-15%	-71*	-10%	?
O=C(N[C@H]1CC[C@@]23CCCN2C(=O)CCC[C@H]3[C@H]1Cc1ccccc1)c1ccccc1	.	.	6	.	.
Cc1sc2nc(C(C)C)nc(SCC(=O)N3c4ccccc4CC3C)c2c1C (stereo unspecified)	-24%	?	-20	0%	-12%
CC1=CC(=O)c2c(O)ccc(O)c2C1=O	14µM*	.	.	.	?
CC(=O)N1CCN(c2ccc(NCc3cccc(C)c3)cc2)CC1	68%	.	-77*	?	7%
COc1ccc(S(=O)(=O)N2CCN(C(=O)c3c(C)nn(-c4ccccc4)c3Cl)CC2)cc1	115%	-12%	31	?	0%
CC(C)c1cccc(-c2nc3c(Nc4ccccc4)nccc3[nH]2)c1	.	.	-17	.	.
O=C(CSc1n[nH]c(-c2ccncc2)n1)c1ccccc1	0.4µM*	?	-13	.	3%
O=C(Nc1ccc2oc(=O)ccc2c1)c1ccc(-c2cccc([N+](=O)[O-])c2)o1	-36%	8.9µM*	-39	32µM*	2%
CCCCN(CC)CCNC(=O)Cn1cc2c(n1)-c1c(oc(C(=O)N3CCCC3)c1C)CC2	37%	4%	-61*!	-8%	2%
COc1ccc(CNC(=O)c2sc(=O)n(Cc3ccc(C)cc3)c2C)cc1OC	.	.	-7	25µM*	.
O=C(CSc1nnnn1-c1ccc(Cl)cc1)Nc1cccnc1Cl	-57%	-29%	-71*	?	-1%
N/C(=N\OC(=O)CC1CCCCC1)c1ccncc1	-15%	8%	-4	33%	2%
Cc1ccc(O)c(C2=NNC(O)(C(F)(F)F)C2)c1 (stereo unspecified)	-11%	11µM*	-30	-15%	0%

Assay outcomes: PubChem BioAssay, National Center for Advancing Translational Sciences (NCATS)
